Here are results for ten compounds from PubChem BioAssay (EPA / NIEHS).

Activity calls are given as the source filed them. How the source made its calls: active means hit-call score of the fitted dose curve at least 0.9, where 1 is the maximum; inactive means score below 0.9.

Common to all, as to details: primary human HUVEC with PBMC; actives raise or lower the signal
Test [1] can be described thus: BSK_LPS_PGE2: BioMAP Diversity Plus: LPS Assay for Prostaglandin E2 (PGE2) Biomarker Activity (AID 2283082). A digest of the protocol: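 PGE2 release measured by ELISA in an LPS-activated co-culture of human umbilical vein endothelial cells and peripheral blood mononuclear cells, read at 24 h post-dosing. DMSO served as baseline for bidirectional curve fitting.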
Read-out in test [2]: Macrophage colony-stimulating factor (MCSF), CSF1 (gene 1435)
Kind of test: BSK_LPS_MCSF: BioMAP Diversity Plus: LPS Assay for Macrophage colony-stimulating factor (MCSF) Biomarker Activity (AID 2283083). A digest of the protocol: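 ELISA readout of M-CSF after 24 h compound exposure in a human endothelial/PBMC co-culture. Activity, in either direction, is fitted relative to DMSO vehicle.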

Read-out in test [3]: Tissue Factor, F3 (gene 2152)
As to the kind of experiment: BSK_LPS_TissueFactor: BioMAP Diversity Plus: LPS Assay for Tissue Factor Biomarker Activity (AID 2283084). A digest of the protocol: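 ELISA signal for cell-surface Tissue Factor (CD142) was read 24 h after compound dosing of an LPS-stimulated human endothelial–PBMC primary co-culture. Gain or loss of signal was scored relative to DMSO.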

Read-out in test [4]: Tumor necrosis factor (Homo sapiens) (UniProt P01375)
Kind of test: BSK_LPS_TNFa: BioMAP Diversity Plus: LPS Assay for Tumour Necrosis Factor alpha (TNFa) Biomarker Activity (AID 2283085).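 On AC50: TNFa protein level quantified by ELISA in the co-culture.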 Put shortly:
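TNFa was quantified by ELISA in LPS-activated co-cultures of human endothelial cells and PBMC, 24 h post-dosing. Both increases and decreases versus DMSO were fitted.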

Read-out in test [5]: Vascular cell adhesion molecule 1 (VCAM1), VCAM1 (gene 7412)
As to the kind of experiment: BSK_LPS_VCAM1: BioMAP Diversity Plus: LPS Assay for Vascular cell adhesion molecule 1 (VCAM1) Biomarker Activity (AID 2283086). Put shortly:
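VCAM-1 quantified by ELISA in an LPS-activated co-culture of human endothelial cells and peripheral blood mononuclear cells, read 24 h post-treatment. Fitted in both directions versus DMSO; parallel SRB staining flags overt cytotoxicity.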

Read-out in another test: CD38, CD38 (gene 952)
As to the kind of experiment: BSK_SAg_CD38: BioMAP Diversity Plus: SAg Assay for CD38 Biomarker Activity (AID 2283087). Put shortly: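 CD38 quantified by ELISA (fluorescence) in a superantigen-activated endothelial cell–PBMC co-culture at 24 h post-dose. Activity fitted in both directions relative to DMSO; parallel SRB and Alamar Blue cytotoxicity read-outs.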

Read-out in another test: CD69, CD69 (gene 969)
As to the kind of experiment: BSK_SAg_CD69: BioMAP Diversity Plus: SAg Assay for CD69 Biomarker Activity (AID 2283089).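 On AC50: cell surface CD69 protein quantified by ELISA with fluorescence detection.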 A digest of the protocol:
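Primary human vascular co-culture (umbilical vein endothelium with peripheral blood mononuclear cells) exposed to test chemical for 24 h. CD69 levels quantified by fluorescence ELISA; DMSO served as negative control for bidirectional fitting.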

Read-out in test [6]: Monocyte Chemoattractant Protein-1 (MCP1), CCL2 (gene 6347)
Kind of test: BSK_SAg_MCP1: BioMAP Diversity Plus: SAg Assay for Monocyte Chemoattractant Protein-1 (MCP1) Biomarker Activity (AID 2283090). Put shortly:
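Values derive from bidirectional fitting of ELISA-measured MCP1 against DMSO controls. Readings were taken 24 h after dosing human vascular endothelial cells co-cultured with peripheral blood mononuclear cells under superantigen stimulation.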

Read-out in test [7]: E-selectin (Homo sapiens) (UniProt P16581)
Kind of test: BSK_SAg_Eselectin: BioMAP Diversity Plus: SAg Assay for Eselectin Biomarker Activity (AID 2283091). A digest of the protocol: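 Co-culture: HUVEC + PBMC. Dose compound; 24 h. ELISA for E-selectin. Bidirectional fit vs DMSO.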

Read-out in the next test: CD40, CD40 (gene 958)
Kind of test: BSK_SAg_CD40: BioMAP Diversity Plus: SAg Assay for CD40 Biomarker Activity (AID 2283088). Put shortly: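 Compounds were dosed onto a human primary endothelial–PBMC co-culture, and after 24 h CD40 was quantified by ELISA using a fluorescence signal. Activity in either direction was fitted relative to DMSO.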

Chain of E-selectin (Homo sapiens) (P16581 whole entry, looked up): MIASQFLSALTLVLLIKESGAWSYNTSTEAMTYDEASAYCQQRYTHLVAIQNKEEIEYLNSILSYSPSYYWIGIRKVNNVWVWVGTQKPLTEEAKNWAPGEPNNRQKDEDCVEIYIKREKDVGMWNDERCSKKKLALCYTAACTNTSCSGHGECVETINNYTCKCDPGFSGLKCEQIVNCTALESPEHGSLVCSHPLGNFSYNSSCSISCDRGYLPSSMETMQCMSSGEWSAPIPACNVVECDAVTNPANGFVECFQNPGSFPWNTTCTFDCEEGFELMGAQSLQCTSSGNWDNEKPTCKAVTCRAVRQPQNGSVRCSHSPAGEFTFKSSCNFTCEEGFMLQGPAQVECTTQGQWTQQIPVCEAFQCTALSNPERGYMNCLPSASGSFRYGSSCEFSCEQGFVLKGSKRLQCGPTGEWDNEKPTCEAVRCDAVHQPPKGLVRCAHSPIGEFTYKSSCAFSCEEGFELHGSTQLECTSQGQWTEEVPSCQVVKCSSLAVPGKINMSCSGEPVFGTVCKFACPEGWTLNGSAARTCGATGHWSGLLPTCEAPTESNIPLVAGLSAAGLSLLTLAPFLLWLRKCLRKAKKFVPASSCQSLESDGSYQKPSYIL
Chain of Tumor necrosis factor (Homo sapiens) (P01375 whole entry, looked up): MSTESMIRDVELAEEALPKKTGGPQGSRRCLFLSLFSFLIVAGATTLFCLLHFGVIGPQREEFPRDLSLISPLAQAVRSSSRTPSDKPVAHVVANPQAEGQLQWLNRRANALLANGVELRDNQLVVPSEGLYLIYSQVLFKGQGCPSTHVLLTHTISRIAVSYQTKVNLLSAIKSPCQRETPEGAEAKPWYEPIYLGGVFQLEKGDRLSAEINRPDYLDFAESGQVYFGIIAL

Consider `NCCOCCOCCN`, for which the outcome in test [1] was “inactive”; in test [2], “inactive”; in [3], “inactive”; in test [4], “inactive”; in test [5], “inactive”; with CD38, CD38 (gene 952) it was “inactive”. Further, the outcome is “inactive” with CD69, CD69 (gene 969); “inactive” in test [6]; “inactive” in [7].

With `O=C(O)CN(CC(=O)O)CC(=O)O`, the outcome in [1] is “inactive”; in test [2], “inactive”; in test [3], “inactive”; in [4], “inactive”; in test [5], “inactive”; with CD38, CD38 (gene 952), “inactive”. Moreover, the outcome with CD40, CD40 (gene 958) was “inactive”; with CD69, CD69 (gene 969), “inactive”; in test [6], “inactive”; in [7], “inactive”.

For `O=C(O)CC(O)(CC(=O)O)C(=O)O`, the outcome in test [1] is “inactive”; in test [2], “inactive”; in test [3], “inactive”; in test [4], “inactive”; in [5], “inactive”; with CD38, CD38 (gene 952), “inactive”. The outcome in the test with CD40, CD40 (gene 958) is “inactive”; in the test with CD69, CD69 (gene 969) it was “inactive”; in test [6], “inactive”; in test [7], “inactive”.

With `CC(C)COC(=O)CCCCC(=O)OCC(C)C`, the outcome in test [1] was “inactive”; in [2], “inactive”; in test [3], “inactive”; in [4], “inactive”; in test [5] it was “inactive”; with CD38, CD38 (gene 952) it was “inactive”. Further, the outcome was “inactive” with CD40, CD40 (gene 958); “inactive” with CD69, CD69 (gene 969); “inactive” in test [6]; “inactive” in test [7].

Take `CCCCC(CC)COC(=O)CCCCCCCC(=O)OCC(CC)CCCC` (centres undefined): the outcome was “inactive” in [1]; “inactive” in test [2]; “inactive” in test [3]; “inactive” in test [4]; “inactive” in test [5]; “inactive” with CD38, CD38 (gene 952). The outcome with CD40, CD40 (gene 958) was “inactive”; with CD69, CD69 (gene 969), “inactive”; in [6] it was “inactive”; in test [7] it was “inactive”.

`OCC(CO)n1cnc(-c2ccc(F)cc2)c1-c1ccnc(Oc2ccccc2)n1`: the AC50 in test [1] is 0.356 µM (active); in [2], 1.72 µM (active); in [3] it was 0.532 µM (active); in test [4] it was 0.416 µM (active); with CD69, CD69 (gene 969), 3.97 µM (active); in test [6], 2.02 µM (active). For the same compound, the outcome in test [5] is “inactive”; with CD38, CD38 (gene 952), “inactive”; in the test with CD40, CD40 (gene 958) it was “inactive”; in test [7], “inactive”.

As to `CCCCCCC(C=O)=Cc1ccccc1`, the AC50 is 15.3 µM (active) in test [1]; 30.1 µM (active) in test [4]; 29.7 µM (active) in test [5]; 33.4 µM (active) in the test with CD38, CD38 (gene 952); 32 µM (active) with CD40, CD40 (gene 958); 31 µM (active) with CD69, CD69 (gene 969). The AC50 was 32 µM (active) in test [6] and 34.4 µM (active) in test [7]. In addition, the result in test [2] and in test [3] was inactive.

Take `Cc1cn([C@H]2C=C[C@@H](CO)O2)c(=O)[nH]c1=O`: the outcome in test [1] is “inactive”; in [2], “inactive”; in [3] it was “inactive”; in test [4] it was “inactive”; in test [5], “inactive”; in the test with CD38, CD38 (gene 952), “inactive”. In addition, the outcome was “inactive” with CD40, CD40 (gene 958); “inactive” in the test with CD69, CD69 (gene 969); “inactive” in test [6]; “inactive” in test [7].

As for `Oc1ccc(O)cc1`, the AC50 is 30 µM (active) in [1]; 9.78 µM (active) in [2]; 28.9 µM (active) in test [4]; 20 µM (active) in [5]; 36.5 µM (active) with CD38, CD38 (gene 952); 11.4 µM (active) in the test with CD40, CD40 (gene 958). In addition, the AC50 with CD69, CD69 (gene 969) was 20 µM (active); in test [7], 23.9 µM (active). Also, the outcome in [3] and in test [6] was inactive.

On to `COC(=O)CCC(=O)OC`, for which the outcome was “inactive” in test [1]; “inactive” in [2]; “inactive” in test [3]; “inactive” in test [4]; “inactive” in [5]; “inactive” with CD38, CD38 (gene 952). In addition, the outcome with CD40, CD40 (gene 958) is “inactive”; in the test with CD69, CD69 (gene 969), “inactive”; in [6], “inactive”; in test [7], “inactive”.
